Pf growth 48h – Primary qHTS for delayed death inhibitors of the malarial parasite plastid, 48 hour incubation; Potency, µM (series often up to 28.7 µM), most hits filed as inhibitors; hit rate 5.9% among 310,000; P. falciparum luciferase growth in erythrocytes, 48 h; active means well fitted inhibition curve with a large enough effect; inconclusive means small, poorly fitted or top-dose-only effect, or another doubt; inactive means no such curve, though single readings can be large or run the other way
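Read-out is firefly luciferase luminescence from an integrated reporter in P. falciparum, so falling signal marks reduced parasite growth. Infected erythrocytes were at 2% hematocrit and 0.1% parasitemia (final) in Albumax-supplemented RPMI 1640.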
Shiga toxin inh – A qHTS for Small Molecule Inhibitors of Shiga Toxin; Vero cells, Shiga toxin protein synthesis inhibition reporter; inhibition, % at 38.7 µM; hit rate 9.2% among 290,000; AID 2315, 2010; in the data active means inhibition mostly above about 28%, no sharp cut-off; inactive means mostly below about 43%
CHX counter – Cycloheximide Counterscreen for Small Molecule Inhibitors of Shiga Toxin. max response, %. AID 2314, 2010. hit rate 12% among 300,000. cell reporter, cycloheximide protein synthesis inhibition counterscreen; in the data active means max response mostly above about 13%, no sharp cut-off; inactive means mostly below about 14%; further: read at 38.3 µM for the half of the compounds with a filed dose
Pf growth 96h – Primary qHTS for delayed death inhibitors of the malarial parasite plastid, 96 hour incubation. P. falciparum luciferase reporter growth, 96 h. Potency, µM (series often up to 28.7 µM), hits mostly inhibitors. hit rate 6.9% among 320,000; active means well fitted inhibition curve with a large enough effect; inconclusive means small, poorly fitted or top-dose-only effect, or another doubt; inactive means no such curve, though single readings can be large or run the other way
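96 h incubation, 37 C, 5% CO2, of luciferase-reporter P. falciparum-infected RBCs (2% hematocrit, 0.05% parasitemia final) with test compounds; endpoint luminescence.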
NS1 inh – qHTS Assay for Inhibitors of Influenza NS1 Protein Function; hit rate 0.4% among 270,000; Potency, µM (doses to about 46.1 µM); further: actives are rising curves; nearly all actives have a fitted effect of over 50% in size
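A cell-based growth assay was used: compounds that relieve NS1-induced slow growth of budding yeast raise OD600. Assay medium was yeast nitrogen base with ammonium sulphate and -URA supplement, pH 6.0, with 2% galactose.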
SARS PLpro yeast – qHTS of Yeast-based Assay for SARS-CoV PLP; hit rate 0.19% among 330,000; S. cerevisiae expressing SARS-CoV PLpro, growth rescue; Potency, µM (series often up to 32.9 µM), hits mostly activators; further: nearly all actives have a fitted effect of over 55% in size
Of the large screens only hits and unclear results are named; the others gave an inactive call. In the library only some 21% were active in any assay of this set; here they are far more common. Unless noted, the call rests on the fitted dose curve.

O=C(Cc1ccccc1)NNC(=O)c1ccc(NC(=O)c2ccccc2)cc1	none (no result: NS1 inh)
Cc1ccc(C[n+]2cc(-c3ccc(Cl)cc3)n3c2CCC3)cc1	Pf growth 48h 1.04µM, Pf growth 96h 0.415µM
CCCCn1c(SCC(=O)N(CC)C2CCS(=O)(=O)C2)nc2cc(S(N)(=O)=O)ccc21 (configuration not stated)	none
FC(F)(F)c1ccccc1NC(=S)Nc1ccccc1	Pf growth 96h 1.5µM
COc1cc(CNC(C)c2ccccc2)c(Br)cc1OCC(N)=O (configuration not stated)	Pf growth 96h 8.3µM (no result: Pf growth 48h)
C#CCOCCOCCOCCNc1nc(N2CCOCC2)nc(N2CCN(C(=O)Cn3cc(CC(C)O)nn3)CC2)n1 (configuration not stated)	Pf growth 96h inconclusive
Cc1ccc(C2=NNC3(CCOC(C)(C)C3)S2)cc1 (configuration not stated)	Shiga toxin inh 54.1, CHX counter 36.9, Pf growth 96h inconclusive
CC1Cc2ccccc2N1Cc1cc(=O)c(OCC(=O)NCCc2ccccc2)co1 (configuration not stated)	Pf growth 48h 13µM, Pf growth 96h inconclusive (no result: Shiga toxin inh, CHX counter, NS1 inh)
CCN(CC)CCn1c(=N)n(CC(=O)c2ccc(Br)s2)c2ccccc21	Pf growth 48h 1.9µM, Pf growth 96h 1.9µM
CN(CCOCCOc1ccc2ccccc2c1)Cc1ccccc1	Pf growth 96h 14.7µM (no result: Pf growth 48h)
O=C(Nc1ccccc1)Nc1sccc1-c1nc2ccccc2s1	Pf growth 48h inconclusive, Shiga toxin inh 63.2, Pf growth 96h inconclusive
c1ccc(-c2ccc(C3=Nn4c(nnc4-c4cccs4)SC3)cc2)cc1	Pf growth 48h 9.3µM, Pf growth 96h 13µM
C=CC(=O)NCc1ccc(-c2csnn2)cc1	none
O=C(CCl)Nc1cccc(-c2cnc3ccccc3n2)c1	Pf growth 48h 1µM, Shiga toxin inh 72, CHX counter 46, SARS PLpro yeast inconclusive (no result: Pf growth 96h)
Cc1ccc2nc(Nc3nc(C)cc(-c4ccccc4)n3)[nH]c(=O)c2c1	Pf growth 48h 3.3µM, Pf growth 96h 6.6µM
CC(=O)n1cc([C@H]2C=C(C(=O)N3CCN(Cc4ccc5c(c4)OCO5)CC3)O[C@@H](OCc3ccc(CO)cc3)C2)c2ccccc21	Pf growth 48h 4.7µM, Pf growth 96h 3.3µM
CC12C(=O)N(Cc3ccco3)C(=O)C1C1c3ccccc3C2c2ccccc21 (configuration not stated)	Pf growth 48h inconclusive, CHX counter 46.0 (no result: Pf growth 96h)
Cc1ccc(Cl)cc1N1CCN(C(c2cccnc2)c2nnnn2C2CCCCC2)CC1 (configuration not stated)	Pf growth 48h inconclusive
Fc1ccc(CN2CC[C@H]3C=CCc4cccc(c43)C2)cc1	Pf growth 48h 10.4µM, Pf growth 96h inconclusive (no result: Shiga toxin inh, CHX counter, NS1 inh)
COc1ccc(CC(=O)Nc2cccc(-c3nnc(-c4ccccc4)o3)c2)cc1OC	Pf growth 48h inconclusive, Shiga toxin inh 96, CHX counter 49 (no result: Pf growth 96h)
CCc1c(C)nc2cc(-c3cc(OC)cc(OC)c3)nn2c1N1CCN(CCN2CCOCC2)CC1	Pf growth 48h 1.3µM
COc1ccc(N2CC(NC(=O)NCCC(C)C)CC2=O)cc1 (configuration not stated)	Pf growth 48h inconclusive
Cc1ccc(S(=O)(=O)NC(=O)NCCCN2CCOCC2)cc1	none
COc1ccc(C)cc1NC(=O)c1c(C)nn(Cc2ccccc2)c1Cl	Pf growth 96h inconclusive
CN(C)c1ccc(C2CC(c3cccc(NS(C)(=O)=O)c3)=NN2C(=O)c2ccccc2)cc1 (configuration not stated)	Pf growth 48h inconclusive
O=C(Nc1ccccc1)NC1CCCCNC1=O (configuration not stated)	none
COc1ccc(NC(=O)CN(C)C(=O)c2ccc(NS(=O)(=O)c3ccc(F)cc3)cc2)cc1	none (no result: Shiga toxin inh, CHX counter, NS1 inh)
COc1ccccc1NCC(=O)Nc1cc(S(=O)(=O)N2CCOCC2)ccc1N1CCOCC1	Pf growth 48h inconclusive, Pf growth 96h inconclusive
Cc1ccccc1Cn1cc(NC(=O)c2cc3nc(-c4ccco4)cc(C(F)(F)F)n3n2)cn1	Pf growth 48h inconclusive
COc1ccc(Cl)cc1NC(=O)CN1C(=O)CC(C)S(=O)(=O)c2ccccc21 (configuration not stated)	Pf growth 48h inconclusive (no result: NS1 inh)
CCC(C)(C)NC(=O)C(c1ccc(OC)cc1)N(C(=O)CCC(=O)Nc1cc(C)on1)c1ccc(F)cc1 (configuration not stated)	Pf growth 48h inconclusive
O=C(Oc1ccccc1/C=C\C(=O)c1cc2ccccc2o1)c1cccc(F)c1	Shiga toxin inh 41, CHX counter 37
O=C(COC(=O)c1cc(S(=O)(=O)N2CCCCC2)ccc1N1CCOCC1)c1ccccc1	Pf growth 48h 8.3µM, Pf growth 96h inconclusive (no result: Shiga toxin inh, CHX counter, NS1 inh)
C#Cc1cccc(Nc2ncnc3cc(OCCOC)c(OCCOC)cc23)c1	Pf growth 48h 13.5µM, Pf growth 96h 6.01µM (no result: Shiga toxin inh, CHX counter, NS1 inh, SARS PLpro yeast)
CCOC(=O)c1[nH]c2c(c1-c1ccccc1)C(=O)CC(c1ccc(OCC)cc1)C2 (configuration not stated)	Pf growth 96h 10µM
Cc1cc(C(=O)COC(=O)c2cccnc2Cl)c(C)n1CC1CCCO1 (configuration not stated)	none
Cc1ccc(C(=O)Nc2ccc(NC(=O)c3cccs3)cc2)cc1[N+](=O)[O-]	none
Cn1nnnc1SCc1ccc(CSc2nnnn2C)cc1	none
O=C(Nc1ccc2nc(N3CCOCC3)sc2c1)c1ccc(F)cc1	Pf growth 96h inconclusive (no result: Shiga toxin inh, CHX counter, NS1 inh)

Compound activity: PubChem BioAssay, National Center for Advancing Translational Sciences (NCATS)
